Results published in PubChem BioAssay (NCI).
Compounds without any hit were thinned out: in the full panel of roughly 83,000, 20% have a hit.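 Percent growth is the endpoint: 0 to 100 indicates growth inhibition (40 means 60% inhibition), 0 means no net growth, and negative values indicate cell death.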 Activity calls are given as the source filed them. Rule for the calls: active = growth percent below 10; inactive = the rest.

Tests used:
Test in all cases: NCI-60 one-dose screen, 48 h (100 = growth as untreated, 0 = no growth, -100 = all killed)
SR leukemia = settings: 10 µM unless noted
RPMI-8226 leukemia = settings: 10 µM unless noted
OVCAR-8 ovarian = settings: 10 µM unless noted
OVCAR-5 ovarian = settings: 10 µM unless noted
OVCAR-4 ovarian = settings: 10 µM unless noted
SK-OV-3 ovarian = settings: 10 µM unless noted
IGROV1 ovarian = settings: 10 µM unless noted
OVCAR-3 ovarian = settings: 10 µM unless noted
HS 578T breast = settings: 10 µM
NCI/ADR-RES ovarian = settings: 10 µM unless noted

Measured: growth

CC(C)(C)c1ccc(Cn2c(-c3nonc3N)nc3ccccc32)cc1
inactive: SR leukemia 28.2% | RPMI-8226 leukemia 61.9% | OVCAR-8 ovarian 80.1% | OVCAR-5 ovarian 99.2% | OVCAR-4 ovarian 98.4% | SK-OV-3 ovarian 61% | IGROV1 ovarian 66.6% | OVCAR-3 ovarian 69% | HS 578T breast 85.1% | NCI/ADR-RES ovarian 75.8%

COc1ccc(/C=C(/C(=O)N2CCN(c3ccccc3)CC2)c2cc(OC)c(OC)c(OC)c2)cc1O
inactive: RPMI-8226 leukemia 10.9% | OVCAR-8 ovarian 14.1% | OVCAR-5 ovarian 51.2% | OVCAR-4 ovarian 55.7% | SK-OV-3 ovarian 30.4% | IGROV1 ovarian 32.2% | HS 578T breast 39.1%
active: SR leukemia 9.53% | OVCAR-3 ovarian -33.1% | NCI/ADR-RES ovarian 3.09%

COc1ccc(NC(=O)/C=C/c2ccc(Cl)c(Cl)c2)cn1
inactive: SR leukemia 95.2% | RPMI-8226 leukemia 49.7% | OVCAR-8 ovarian 61.1% | OVCAR-5 ovarian 84.6% | OVCAR-4 ovarian 20.5% | SK-OV-3 ovarian 101% | IGROV1 ovarian 67.8% | OVCAR-3 ovarian 96.6% | HS 578T breast 92.6%
active: NCI/ADR-RES ovarian 1.03%

O=C1C(Cl)=C(N/N=c2/[nH][nH]/c(=N/NC3=C(Cl)C(=O)c4ccccc4C3=O)c3ccccc23)C(=O)c2ccccc21
inactive: SR leukemia 19.7% | RPMI-8226 leukemia 33.8% | OVCAR-8 ovarian 78.1% | OVCAR-5 ovarian 119% | OVCAR-4 ovarian 78.5% | SK-OV-3 ovarian 73.6% | IGROV1 ovarian 59.6% | OVCAR-3 ovarian 66.2% | HS 578T breast 37.4% | NCI/ADR-RES ovarian 66.1%

CC(CN1CCN(C)CC1)CN1c2ccccc2Sc2ccc(C(F)(F)F)cc21 (stereo not given)
active: SR leukemia -23.2%
inactive: RPMI-8226 leukemia 71.3% | OVCAR-8 ovarian 71.9% | OVCAR-5 ovarian 68% | OVCAR-4 ovarian 54.5% | SK-OV-3 ovarian 92.4% | IGROV1 ovarian 10.9% | OVCAR-3 ovarian 42.9% | HS 578T breast 60.7% | NCI/ADR-RES ovarian 52.8%

COc1ccccc1NC(=O)OCC12COCN1COC2
inactive: SR leukemia 93.8% | RPMI-8226 leukemia 99.8% | OVCAR-8 ovarian 96% | OVCAR-5 ovarian 96.4% | OVCAR-4 ovarian 105% | SK-OV-3 ovarian 105% | IGROV1 ovarian 109% | OVCAR-3 ovarian 116% | HS 578T breast 110% | NCI/ADR-RES ovarian 107%

CC(CN1CCN(CCOCCO)CC1)CN1c2ccccc2Sc2ccc(Cl)cc21 (stereo not given)
inactive: RPMI-8226 leukemia 60% | OVCAR-8 ovarian 97.2% | OVCAR-5 ovarian 71.7% | OVCAR-4 ovarian 75.7% | SK-OV-3 ovarian 90.4% | IGROV1 ovarian 60.1% | OVCAR-3 ovarian 67% | HS 578T breast 60.6% | NCI/ADR-RES ovarian 68.7%
active: SR leukemia -2.53%

COc1cc2nccc(Oc3ccc(NC(=O)C4(C(=O)Nc5ccc(F)cc5)CC4)cc3)c2cc1O
inactive: SR leukemia 41.3% | RPMI-8226 leukemia 52.8% | OVCAR-8 ovarian 73.7% | OVCAR-5 ovarian 80.8% | OVCAR-4 ovarian 37.1% | SK-OV-3 ovarian 86.5% | IGROV1 ovarian 52.1% | OVCAR-3 ovarian 78.7% | HS 578T breast 42.7% | NCI/ADR-RES ovarian 71.7%

Cc1cc(O)c(C2=NN(c3ccc(S(N)(=O)=O)cc3)C(c3ccc(Cl)cc3)C2)c(C)c1Cl (stereo not given)
inactive: OVCAR-5 ovarian 95.2% | OVCAR-4 ovarian 58.9% | SK-OV-3 ovarian 81.6% | IGROV1 ovarian 20.6% | OVCAR-3 ovarian 68.1% | HS 578T breast 71.2% | NCI/ADR-RES ovarian 80.3%
active: SR leukemia -24.1% | RPMI-8226 leukemia -37.6% | OVCAR-8 ovarian 5.73%

C=C(CN1CC=CCC1)[C@@H]1CC[C@]2(C(=O)OC)CC[C@]3(C)[C@H](CC[C@@H]4[C@@]5(C)CC[C@H](OC(C)=O)C(C)(C)[C@@H]5CC[C@]43C)[C@@H]12
inactive: SR leukemia 69.4% | RPMI-8226 leukemia 50% | OVCAR-8 ovarian 103% | OVCAR-5 ovarian 118% | OVCAR-4 ovarian 91.3% | SK-OV-3 ovarian 103% | IGROV1 ovarian 91.8% | OVCAR-3 ovarian 92.5% | HS 578T breast 109% | NCI/ADR-RES ovarian 107%

CCCc1n(Cc2ccc3ccccc3n2)cc[n+]1Cc1ccc2ccccc2c1
inactive: OVCAR-8 ovarian 10.8% | HS 578T breast 24.4% | NCI/ADR-RES ovarian 95.7%
active: SR leukemia -0.784% | RPMI-8226 leukemia -7.06% | OVCAR-5 ovarian 5.17% | OVCAR-4 ovarian 5.87% | SK-OV-3 ovarian 0.843% | IGROV1 ovarian 3.66% | OVCAR-3 ovarian -4%

COc1ccc(/C(=C\c2cc(OC)c(OC)c(OC)c2)C(=O)N2CCNCC2)cc1
inactive: SR leukemia 94.6% | RPMI-8226 leukemia 95.1% | OVCAR-8 ovarian 105% | OVCAR-5 ovarian 102% | OVCAR-4 ovarian 110% | SK-OV-3 ovarian 108% | IGROV1 ovarian 102% | OVCAR-3 ovarian 108% | HS 578T breast 102% | NCI/ADR-RES ovarian 98.3%

CCCCc1n(Cc2ccc3ccccc3n2)cc[n+]1Cc1ccc2ccccc2n1
inactive: OVCAR-8 ovarian 15% | OVCAR-5 ovarian 25.2% | OVCAR-4 ovarian 14% | SK-OV-3 ovarian 24.4% | IGROV1 ovarian 17.8% | HS 578T breast 41.5% | NCI/ADR-RES ovarian 97.9%
active: SR leukemia 6.57% | RPMI-8226 leukemia -20.3% | OVCAR-3 ovarian 9.83%

CN1CCN(Cc2ccc(NC(=O)c3cnc(F)c(C#Cc4cnc(N)c5ncccc45)c3)cc2C(F)(F)F)CC1
inactive: SR leukemia 13.4% | RPMI-8226 leukemia 18.2% | OVCAR-8 ovarian 29.6% | OVCAR-5 ovarian 37.2% | OVCAR-4 ovarian 16.6% | IGROV1 ovarian 13.9% | OVCAR-3 ovarian 46.2% | NCI/ADR-RES ovarian 29.9%
active: SK-OV-3 ovarian 3.65% | HS 578T breast -10.1%

CCOC(=O)C(Nc1ccccc1)C(=O)OCC
inactive: SR leukemia 106% | RPMI-8226 leukemia 106% | OVCAR-8 ovarian 105% | OVCAR-5 ovarian 100% | OVCAR-4 ovarian 93% | SK-OV-3 ovarian 105% | IGROV1 ovarian 92.3% | OVCAR-3 ovarian 129% | HS 578T breast 117% | NCI/ADR-RES ovarian 102%

O=C(Nc1ccccc1Cl)Oc1ccc2ccccc2c1
inactive: SR leukemia 71.1% | RPMI-8226 leukemia 97.8% | OVCAR-8 ovarian 84.1% | OVCAR-5 ovarian 89% | OVCAR-4 ovarian 101% | SK-OV-3 ovarian 93.5% | IGROV1 ovarian 77.9% | OVCAR-3 ovarian 96.6% | HS 578T breast 115% | NCI/ADR-RES ovarian 101%

Cc1n(Cc2ccc3ccccc3n2)cc[n+]1Cc1ccc2ccccc2n1
inactive: SR leukemia 48.8% | RPMI-8226 leukemia 24.6% | OVCAR-8 ovarian 97.9% | OVCAR-5 ovarian 83.4% | OVCAR-4 ovarian 24.1% | SK-OV-3 ovarian 91.1% | IGROV1 ovarian 64.4% | OVCAR-3 ovarian 54.8% | HS 578T breast 92.1% | NCI/ADR-RES ovarian 98.7%

COc1ccc(/C=C(/C(=O)N2CCN(c3ccccc3)CC2)c2cc(OC)c(OC)c(OC)c2)cc1N
active: RPMI-8226 leukemia 7.73% | OVCAR-3 ovarian -43.8% | NCI/ADR-RES ovarian 7.6%
inactive: SR leukemia 12.5% | OVCAR-8 ovarian 19.7% | OVCAR-5 ovarian 53.2% | OVCAR-4 ovarian 52.3% | SK-OV-3 ovarian 36.9% | IGROV1 ovarian 36.3% | HS 578T breast 36.6%

COC(=O)CNS(=O)(=O)c1ccc2c(c1)Cc1cc(S(=O)(=O)NCC(=O)OC)ccc1-2
inactive: SR leukemia 102% | RPMI-8226 leukemia 103% | OVCAR-8 ovarian 97.3% | OVCAR-5 ovarian 103% | OVCAR-4 ovarian 102% | SK-OV-3 ovarian 97.7% | IGROV1 ovarian 96.5% | OVCAR-3 ovarian 102% | HS 578T breast 95.7% | NCI/ADR-RES ovarian 105%

C=CCn1c(C)nc2cc(Nc3nc(Nc4ccc5nc(C)n(CC=C)c5c4)nc4ccccc34)ccc21
inactive: SR leukemia 106% | RPMI-8226 leukemia 98.8% | OVCAR-8 ovarian 98.9% | OVCAR-5 ovarian 107% | OVCAR-4 ovarian 99.5% | SK-OV-3 ovarian 104% | IGROV1 ovarian 102% | OVCAR-3 ovarian 108% | HS 578T breast 100% | NCI/ADR-RES ovarian 101%

COc1ccc2c(c1)CCCC21C(=O)Nc2ccccc21 (stereo not given)
inactive: SR leukemia 80.5% | RPMI-8226 leukemia 96.9% | OVCAR-8 ovarian 95.5% | OVCAR-5 ovarian 106% | OVCAR-4 ovarian 98.8% | SK-OV-3 ovarian 100% | IGROV1 ovarian 102% | OVCAR-3 ovarian 69.6% | HS 578T breast 107% | NCI/ADR-RES ovarian 104%

COc1ccc(/C(=C\c2ccc3c(c2)OCO3)C(=O)Nc2nc3ccc(F)cc3s2)cc1OC
inactive: SR leukemia 92.5% | RPMI-8226 leukemia 102% | OVCAR-8 ovarian 110% | OVCAR-5 ovarian 104% | OVCAR-4 ovarian 93.8% | SK-OV-3 ovarian 100% | IGROV1 ovarian 95.8% | OVCAR-3 ovarian 90.7% | HS 578T breast 104% | NCI/ADR-RES ovarian 123%

Nc1n[nH]c2ccc([C@@H]3Nc4c(F)cc5[nH]ncc5c4[C@H]4C5CCC(C5)[C@@H]34)cc12 (stereo not given in full)
active: OVCAR-3 ovarian -16.7%
inactive: SR leukemia 42.8% | RPMI-8226 leukemia 21.3% | OVCAR-8 ovarian 22% | OVCAR-5 ovarian 30.8% | OVCAR-4 ovarian 29.4% | SK-OV-3 ovarian 39.1% | IGROV1 ovarian 20.9% | HS 578T breast 20.9% | NCI/ADR-RES ovarian 13.8%

Cc1ccc(CSCc2ccc(C(=O)NC3CC3)o2)cc1
inactive: SR leukemia 18.2% | RPMI-8226 leukemia 52.1% | OVCAR-8 ovarian 72% | OVCAR-5 ovarian 76.3% | OVCAR-4 ovarian 69.1% | SK-OV-3 ovarian 108% | IGROV1 ovarian 89.2% | OVCAR-3 ovarian 74.6% | HS 578T breast 92.2% | NCI/ADR-RES ovarian 64.3%

O=C(NNC(=S)Nc1ccccc1)c1ccc(Nc2ncnc3c2cnn3-c2cccc(Br)c2)cc1
inactive: SR leukemia 115% | RPMI-8226 leukemia 110% | OVCAR-8 ovarian 110% | OVCAR-5 ovarian 105% | OVCAR-4 ovarian 106% | SK-OV-3 ovarian 101% | IGROV1 ovarian 107% | OVCAR-3 ovarian 107% | HS 578T breast 105% | NCI/ADR-RES ovarian 105%

O=C1OCC2=C1C(c1ccc(Cl)c(Cl)c1)c1cc3c(cc1N2CCO)CCC3 (stereo not given)
inactive: SR leukemia 33.7% | RPMI-8226 leukemia 22% | OVCAR-8 ovarian 23.5% | OVCAR-5 ovarian 35.3% | OVCAR-4 ovarian 50% | SK-OV-3 ovarian 38.6% | IGROV1 ovarian 30.1%
active: OVCAR-3 ovarian -42% | HS 578T breast 5.2% | NCI/ADR-RES ovarian 4.51%

COc1ccc(-c2nc(-c3cc(OC)cc(OC)c3)[nH]c2-c2ccc(OC)cc2)cc1
inactive: SR leukemia 25.3% | OVCAR-8 ovarian 58.1% | OVCAR-5 ovarian 77.7% | OVCAR-4 ovarian 59.7% | SK-OV-3 ovarian 85.6% | IGROV1 ovarian 71.7% | OVCAR-3 ovarian 45.3% | HS 578T breast 81.5% | NCI/ADR-RES ovarian 53.9%
active: RPMI-8226 leukemia -11.6%
